# From PubChem BioAssay AID2654 (Johns Hopkins Ion Channel Center, 2010)
# Results with a measured potency or affinity are listed apart. The source made the active and inactive calls.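 The calls were made as follows: active = increase of the KCNQ2 potassium channel current at -35 mV by at least one tested dose; inactive = no tested dose increases that current.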
# Target: Potassium voltage-gated channel subfamily KQT member 2 (Rattus norvegicus) (UniProt O88943)
# Experiment: retigabine-insensitive KCNQ2 potentiators, concentration-response, dose response, cell-based, retigabine-insensitive compounds (AID 2654)
# Conditions: KCNQ2-CHO cells, automated patch clamp current potentiation; at 30 µM (top of the series)
# Sequence of Potassium voltage-gated channel subfamily KQT member 2 (Rattus norvegicus) (O88943 whole entry, looked up): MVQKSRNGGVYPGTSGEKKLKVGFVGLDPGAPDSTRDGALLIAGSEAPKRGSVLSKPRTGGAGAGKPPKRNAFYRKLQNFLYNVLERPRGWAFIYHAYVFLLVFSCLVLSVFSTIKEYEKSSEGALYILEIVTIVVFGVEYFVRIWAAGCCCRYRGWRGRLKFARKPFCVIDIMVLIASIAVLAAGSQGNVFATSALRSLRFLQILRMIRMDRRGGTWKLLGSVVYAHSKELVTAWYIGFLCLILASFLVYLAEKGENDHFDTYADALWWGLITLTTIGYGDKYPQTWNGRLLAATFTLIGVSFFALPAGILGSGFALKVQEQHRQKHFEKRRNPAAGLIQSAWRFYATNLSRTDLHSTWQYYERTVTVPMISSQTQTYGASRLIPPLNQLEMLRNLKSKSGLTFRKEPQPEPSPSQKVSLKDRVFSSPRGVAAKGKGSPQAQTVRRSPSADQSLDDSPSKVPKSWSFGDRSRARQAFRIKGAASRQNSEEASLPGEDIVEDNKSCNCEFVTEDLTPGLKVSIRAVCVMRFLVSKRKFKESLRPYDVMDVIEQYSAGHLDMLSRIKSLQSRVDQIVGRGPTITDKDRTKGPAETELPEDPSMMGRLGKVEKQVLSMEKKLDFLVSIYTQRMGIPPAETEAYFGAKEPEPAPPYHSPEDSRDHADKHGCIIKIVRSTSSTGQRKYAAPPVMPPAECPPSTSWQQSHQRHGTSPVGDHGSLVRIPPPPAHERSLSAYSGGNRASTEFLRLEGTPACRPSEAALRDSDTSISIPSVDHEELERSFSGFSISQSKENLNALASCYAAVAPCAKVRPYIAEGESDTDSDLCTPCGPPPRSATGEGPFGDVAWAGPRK
row,SMILES,potentiation
1,O=C(Nc1cccnc1)N1CCOCC1,12.8 (inactive)
2,O=C(Nc1cccnc1)N(CC1CC1)c1ccccc1,-0.98 (inactive)
3,Cc1c(Cl)cccc1NC(=O)Nc1cccnc1,102
4,O=C(Nc1cccnc1)Nc1ccc(Cl)cc1Cl,2.74 (inactive)
5,Cc1ccc(NC(=S)Nc2cccnc2)cc1,12.9 (inactive)
6,Cc1ccc(Cl)cc1NC(=S)Nc1cccnc1,8.95 (inactive)
7,O=C(Nc1cccnc1)Nc1ccc(Br)cc1Cl,0.99 (inactive)
8,S=C(Nc1cccnc1)NC1CCCc2ccccc21 (stereo not drawn),4.07 (inactive)
9,Cc1ccc(CNC(=S)Nc2cccnc2)cc1,-2.47 (inactive)
10,S=C(Nc1cccnc1)NC1CCCC1,-2.86 (inactive)
11,COc1ccccc1NC(=O)Nc1cccnc1,28 (inactive)
12,O=C(Nc1cccnc1)Nc1ccc(Cl)c(Cl)c1,5.41 (inactive)
13,Cc1cc(NC(=O)NCc2ccc(Cl)cc2Cl)cnc1Cl,-14.9 (inactive)
14,S=C(Nc1ccc(Cl)cc1)Nc1cccnc1,18.5 (inactive)
15,S=C(Nc1cccnc1)NC1CCCCCCC1,7.28 (inactive)
16,Cc1ccc(C)c(NC(=O)Nc2cccnc2)c1,4.05 (inactive)
17,Fc1ccc(NC(=S)Nc2cccnc2)c(Cl)c1,10.5 (inactive)
18,CCOc1ccccc1NC(=O)Nc1cccnc1,-2.96 (inactive)
19,S=C(NCC1CCCCC1)Nc1cccnc1,14.3 (inactive)
20,Cc1ccc(Cl)cc1NC(=O)Nc1cccnc1,-2.18 (inactive)
21,O=C(Nc1cccnc1)Nc1ccc2c(c1)OCCO2,23.4 (inactive)
22,Cc1cc(NC(=O)Nc2cccc(F)c2)cnc1Cl,-1.64 (inactive)
23,O=C(Nc1cccnc1)Nc1ccc2c(c1)CCC2,103
24,Fc1ccc(NC(=S)Nc2cccnc2)c(F)c1F,6.35 (inactive)
25,Cc1nc(F)ccc1NC(=O)NCc1ccc(Cl)cc1Cl,0.46 (inactive)
26,O=C(Nc1cccnc1)Nc1cc(Cl)cc(Cl)c1,1.48 (inactive)
27,COc1cccc(NC(=S)Nc2cccnc2)c1,17.9 (inactive)
28,S=C(NCc1ccco1)Nc1cccnc1,7.03 (inactive)
